# Measurements published in the supplement of paper PMC4466140.
# What was measured:
# Assay in all cases: SPOT peptide array binding signal intensity (averaged, normalized) (arbitrary units (background-subtracted, floor 0; scale differs between SH3 domains)); higher = stronger binding of the SH3 domain to the peptide
# [1] = target: AgAbp1
# Summary of the method: (§1)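 Cellulose membranes carried synthetic 15-mer peptides with cysteines swapped for serines. These were incubated overnight at 4°C with 10 μg/ml of GST-fused SH3 domains from four yeast species in TBS-based blocking buffer. Binding signal, detected with anti-GST antibody and quantified in Genespotter, is the normalized, background-subtracted spot intensity averaged over replicates, in arbitrary units specific to each domain.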
# [2] = target: AgBbc1
# Summary of the method: as §1
# [3] = target: AgBem1-D1
# Summary of the method: as §1
# [4] = target: AgBzz1-D1
# Summary of the method: as §1
# [5] = target: AgBzz1-D2
# Summary of the method: as §1
# [6] = target: AgCyk3
# Summary of the method: as §1
# [7] = target: AgFus1
# Summary of the method: as §1
# [8] = target: AgHof1
# Summary of the method: as §1
# [9] = target: AgHse1
# Summary of the method: as §1
# [10] = target: AgLsb1
# Summary of the method: as §1
# [11] = target: AgLsb4
# Summary of the method: as §1
# [12] = target: AgMyo5
# Summary of the method: as §1
# [13] = target: AgNbp2
# Summary of the method: as §1
# [14] = target: AgRvs167
# Summary of the method: as §1
# [15] = target: AgSho1
# Summary of the method: as §1
# [16] = target: AgSla1-D1-D2
# Summary of the method: as §1
# [17] = target: AgSla1-D3
# Summary of the method: as §1
# [18] = target: CaAbp1-D1
# Summary of the method: as §1
# [19] = target: CaAbp1-D2
# Summary of the method: as §1
# [20] = target: CaBbc1
# Summary of the method: as §1
# [21] = target: CaBem1-D1
# Summary of the method: as §1
# [22] = target: CaBzz1-D1
# Summary of the method: as §1
# [23] = target: CaBzz1-D2
# Summary of the method: as §1
# [24] = target: CaCyk3
# Summary of the method: as §1
# [25] = target: CaFus1
# Summary of the method: as §1
# [26] = target: CaHof1
# Summary of the method: as §1
# [27] = target: CaHse1
# Summary of the method: as §1
# [28] = target: CaLsb1
# Summary of the method: as §1
# [29] = target: CaLsb4
# Summary of the method: as §1
# [30] = target: CaMyo5
# Summary of the method: as §1
# [31] = target: CaNbp2
# Summary of the method: as §1
# [32] = target: CaRvs167
# Summary of the method: as §1
# [33] = target: CaRvs167-3
# Summary of the method: as §1
# [34] = target: CaSho1
# Summary of the method: as §1
# [35] = target: CaSla1-D1-D2
# Summary of the method: as §1
# [36] = target: CaSla1-D3
# Summary of the method: as §1
# [37] = target: ScAbp1
# Summary of the method: as §1
# [38] = target: ScBbc1
# Summary of the method: as §1
# [39] = target: ScBem1-D1
# Summary of the method: as §1
# [40] = target: ScBzz1-D1
# Summary of the method: as §1
# [41] = target: ScBzz1-D2
# Summary of the method: as §1
# [42] = target: ScCyk3
# Summary of the method: as §1
# [43] = target: ScFus1
# Summary of the method: as §1
# [44] = target: ScHof1
# Summary of the method: as §1
# [45] = target: ScHse1
# Summary of the method: as §1
# [46] = target: ScLsb1
# Summary of the method: as §1
# [47] = target: ScLsb2
# Summary of the method: as §1
# [48] = target: ScLsb3
# Summary of the method: as §1
# [49] = target: ScLsb4
# Summary of the method: as §1
# [50] = target: ScMyo3
# Summary of the method: as §1
# [51] = target: ScMyo5
# Summary of the method: as §1
# [52] = target: ScNbp2
# Summary of the method: as §1
# [53] = target: ScPex13
# Summary of the method: as §1
# [54] = target: ScRvs167
# Summary of the method: as §1
# [55] = target: ScSho1
# Summary of the method: as §1
# [56] = target: ScSla1-D1-D2
# Summary of the method: as §1
# [57] = target: ScSla1-D3
# Summary of the method: as §1
# [58] = target: SpAbp1-D1
# Summary of the method: as §1
# [59] = target: SpBbc1
# Summary of the method: as §1
# [60] = target: SpBzz1-D1
# Summary of the method: as §1
# [61] = target: SpBzz1-D2
# Summary of the method: as §1
# [62] = target: SpCyk3
# Summary of the method: as §1
# [63] = target: SpHof1
# Summary of the method: as §1
# [64] = target: SpHof1-2
# Summary of the method: as §1
# [65] = target: SpHof1-3
# Summary of the method: as §1
# [66] = target: SpHse1
# Summary of the method: as §1
# [67] = target: SpLsb1
# Summary of the method: as §1
# [68] = target: SpLsb4
# Summary of the method: as §1
# [69] = target: SpMyo1
# Summary of the method: as §1
# [70] = target: SpNbp2
# Summary of the method: as §1
# [71] = target: SpPex13
# Summary of the method: as §1
# [72] = target: SpRvs167
# Summary of the method: as §1
# [73] = target: SpSla1-D1-D2
# Summary of the method: as §1
# [74] = target: SpSla1-D3
# Summary of the method: as §1
binder,measurement,setting,value
NQARKPFLLPATELS,SPOT peptide array binding signal intensity,[1],≤ 0
same,SPOT peptide array binding signal intensity,[2],≤ 0
same,SPOT peptide array binding signal intensity,[3],23.5
same,SPOT peptide array binding signal intensity,[4],19
same,SPOT peptide array binding signal intensity,[5],16.5
same,SPOT peptide array binding signal intensity,[6],≤ 0
same,SPOT peptide array binding signal intensity,[7],≤ 0
same,SPOT peptide array binding signal intensity,[8],11.8
same,SPOT peptide array binding signal intensity,[9],454
same,SPOT peptide array binding signal intensity,[10],295
same,SPOT peptide array binding signal intensity,[11],≤ 0
same,SPOT peptide array binding signal intensity,[12],2
same,SPOT peptide array binding signal intensity,[13],5
same,SPOT peptide array binding signal intensity,[14],≤ 0
same,SPOT peptide array binding signal intensity,[15],≤ 0
same,SPOT peptide array binding signal intensity,[16],3
same,SPOT peptide array binding signal intensity,[17],0.5
same,SPOT peptide array binding signal intensity,[18],225
same,SPOT peptide array binding signal intensity,[19],17
same,SPOT peptide array binding signal intensity,[20],≤ 0
same,SPOT peptide array binding signal intensity,[21],≤ 0
same,SPOT peptide array binding signal intensity,[22],≤ 0
same,SPOT peptide array binding signal intensity,[23],≤ 0
same,SPOT peptide array binding signal intensity,[24],1
same,SPOT peptide array binding signal intensity,[25],228
same,SPOT peptide array binding signal intensity,[26],≤ 0
same,SPOT peptide array binding signal intensity,[27],4.75
same,SPOT peptide array binding signal intensity,[28],0.5
same,SPOT peptide array binding signal intensity,[29],≤ 0
same,SPOT peptide array binding signal intensity,[30],3.75
same,SPOT peptide array binding signal intensity,[31],100
same,SPOT peptide array binding signal intensity,[32],0.333
same,SPOT peptide array binding signal intensity,[33],4.5
same,SPOT peptide array binding signal intensity,[34],28.5
same,SPOT peptide array binding signal intensity,[35],≤ 0
same,SPOT peptide array binding signal intensity,[36],≤ 0
same,SPOT peptide array binding signal intensity,[37],59.5
same,SPOT peptide array binding signal intensity,[38],3.75
same,SPOT peptide array binding signal intensity,[39],3.5
same,SPOT peptide array binding signal intensity,[40],13
same,SPOT peptide array binding signal intensity,[41],6.5
same,SPOT peptide array binding signal intensity,[42],8
same,SPOT peptide array binding signal intensity,[43],15
same,SPOT peptide array binding signal intensity,[44],0.5
same,SPOT peptide array binding signal intensity,[45],1630
same,SPOT peptide array binding signal intensity,[46],23.5
same,SPOT peptide array binding signal intensity,[47],≤ 0
same,SPOT peptide array binding signal intensity,[48],≤ 0
same,SPOT peptide array binding signal intensity,[49],≤ 0
same,SPOT peptide array binding signal intensity,[50],≤ 0
same,SPOT peptide array binding signal intensity,[51],≤ 0
same,SPOT peptide array binding signal intensity,[52],≤ 0
same,SPOT peptide array binding signal intensity,[53],≤ 0
same,SPOT peptide array binding signal intensity,[54],4.67
same,SPOT peptide array binding signal intensity,[55],105
same,SPOT peptide array binding signal intensity,[56],≤ 0
same,SPOT peptide array binding signal intensity,[57],8
same,SPOT peptide array binding signal intensity,[58],34
same,SPOT peptide array binding signal intensity,[59],≤ 0
same,SPOT peptide array binding signal intensity,[60],≤ 0
same,SPOT peptide array binding signal intensity,[61],≤ 0
same,SPOT peptide array binding signal intensity,[62],1
same,SPOT peptide array binding signal intensity,[63],24.5
same,SPOT peptide array binding signal intensity,[64],0.5
same,SPOT peptide array binding signal intensity,[65],870
same,SPOT peptide array binding signal intensity,[66],770
same,SPOT peptide array binding signal intensity,[67],11
same,SPOT peptide array binding signal intensity,[68],≤ 0
same,SPOT peptide array binding signal intensity,[69],≤ 0
same,SPOT peptide array binding signal intensity,[70],7
same,SPOT peptide array binding signal intensity,[71],≤ 0
same,SPOT peptide array binding signal intensity,[72],≤ 0
same,SPOT peptide array binding signal intensity,[73],≤ 0
same,SPOT peptide array binding signal intensity,[74],≤ 0
